# Hits are enriched below; roughly 1.1% of the tested compounds scored in any of these assays.
# TRPV1 potentiator = potentiators of human vanilloid receptor 1 (TRPV1). Q8NER1. TRPV1-expressing cells, Fluo-8 calcium influx, capsaicin EC20 potentiation. potentiation, % at 8.33 µM. 320,000 tested, 0.02% active. AID 540277; in the data active = potentiation above about 80%; inconclusive = between about 30% and that limit; note: 0% is about no effect
#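 Fluo-8 calcium influx in TRPV1-expressing cells, kinetic read (ex 480/em 520 nm). Compound added and read 3 min for agonist activity, followed by capsaicin at EC20 final and 2 min further read for enhancement.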
# RXFP1 agonist = RXFP1 (human) receptor agonism. HEK293T-RXFP1 cAMP TR-FRET, 30 min; response scale: percent of porcine relaxin response, buffer zero. 370,000 tested, 0.3% active. Q9HBX9. Potency, µM (titrated, usually from 57.5 µM), without a hit: top-dose activation, most hits filed as activators; active = well fitted activation curve with a large enough effect; inconclusive = small, poorly fitted or top-dose-only effect; note: potency is the fitted concentration of half-maximal effect; % is set by controls: 0 for no effect and ±100 for the full control effect; nearly all actives have a fitted effect of over 60% in size
# Target sequence (Q9HBX9 whole entry, looked up): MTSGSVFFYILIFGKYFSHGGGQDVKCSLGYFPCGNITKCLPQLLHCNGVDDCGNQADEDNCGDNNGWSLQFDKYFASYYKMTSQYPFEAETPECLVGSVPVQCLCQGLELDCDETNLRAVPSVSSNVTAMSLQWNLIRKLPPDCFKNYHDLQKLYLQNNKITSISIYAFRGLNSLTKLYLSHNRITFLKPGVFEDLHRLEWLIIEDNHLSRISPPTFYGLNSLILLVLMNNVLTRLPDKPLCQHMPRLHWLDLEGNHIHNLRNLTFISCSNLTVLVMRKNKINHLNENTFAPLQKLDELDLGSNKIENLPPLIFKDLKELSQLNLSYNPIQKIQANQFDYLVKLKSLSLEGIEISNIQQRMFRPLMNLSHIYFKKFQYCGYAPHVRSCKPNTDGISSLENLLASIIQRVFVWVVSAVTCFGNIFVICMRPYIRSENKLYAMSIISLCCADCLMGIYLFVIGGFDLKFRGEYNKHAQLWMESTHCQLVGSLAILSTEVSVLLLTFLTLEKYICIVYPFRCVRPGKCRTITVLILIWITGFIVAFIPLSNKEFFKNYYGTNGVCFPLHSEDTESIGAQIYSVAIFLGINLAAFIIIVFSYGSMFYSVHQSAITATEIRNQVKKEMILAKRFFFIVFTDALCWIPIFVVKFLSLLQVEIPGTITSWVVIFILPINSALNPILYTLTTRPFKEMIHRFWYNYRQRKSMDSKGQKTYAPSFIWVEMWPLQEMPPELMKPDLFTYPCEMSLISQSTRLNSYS
#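 cAMP rise read by TR-FRET after 30 min, 37C compound exposure (up to 58 uM) in RXFP1-transfected HEK293 cells with Ro 20174 present. EC50 from Hill-equation fits, with 29 nM porcine relaxin as 100% and buffer as basal.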
# RXFP1 antagonist = blocks the human relaxin receptor RXFP1. Q9HBX9. HEK293-RXFP1, relaxin-stimulated cAMP HTRF, 30 min; hits give low values. activity change, negative = inhibition, % at 57.5 µM. 350,000 tested, 0.59% active;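 active = activity change of -60% or lower, but not beyond a set lower limit; inconclusive = change between -60% and -40%, or beyond the set limit; inactive = change above -40%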; note: % is set by controls: 0 for no effect and ±100 for the full control effect
# gsp agonist = activates gsp, the McCune-Albright syndrome mutation; gsp mutant cells, cAMP HTRF, 30 min; Potency, µM (highest dose often 76.9 µM), for inactives: at the highest dose activation (cAMP increase), hits mostly activators; 340,000 tested, 0.13% active; AID 624287; active = well fitted activation curve with a large enough effect; inconclusive = small, poorly fitted or top-dose-only effect, or another doubt; inactive = no such curve, though single readings can be large or run the other way; cell line not stated here;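 note: phosphodiesterase inhibitor Ro 20-1724 added with compounds to block cAMP breakdown; potency is the fitted concentration of half-maximal effect; nearly all actives have a fitted effect of over 60% in size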
#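 Cells in DMEM/10% FBS with G418 were pretreated with compounds in DMSO plus […] (300 uM stock) for 30 min at 37C. cAMP was measured by HTRF (cAMP-d2 plus anti-cAMP antibody-K) after 30 min at room temperature.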
# TRPV1 agonist = human TRPV1 agonism | activation, % at 8.33 µM | TRPV1-expressing cells, Fluo-8 calcium influx, agonist mode | 320,000 tested, 0.19% active | AID 540275 | Q8NER1; in the data active = activation above about 80%; inconclusive = between about 30% and that limit; note: 0% is about no effect
#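 TRPV1-expressing cells were cultured overnight at 35.5C and loaded with Fluo-8 calcium dye for 40 to 90 min at room temperature. After a 10 s baseline, compound was added and calcium influx was read kinetically for 3 min (ex 480/em 520 nm).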
# gsp antag = gsp mutant antagonism. gsp-mutant cells, cAMP HTRF, 30 min. AID 624288. Potency, µM (top dose mostly 76.9 µM), for the others: at the top dose activity change, negative = inhibition, actives largely listed as inhibitors. 340,000 tested, 0.4% active; calls by dose curve; cell line not stated here;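 note: intracellular cAMP measured with PDE inhibitor Ro 20-1724 present during compound exposure; potency is the fitted concentration of half-maximal effect; % is set by controls: 0 for no effect and ±100 for the full control effect; nearly all actives have a fitted effect of over 65% in size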
#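 HTRF cAMP measurement after 30 min RT detection following 30 min, 37C compound treatment alongside […] (added as 300 uM solution) in G418-selected cells seeded at 2000/well and grown 16–24 h.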
# The depositor's hits bear a star; ? = inconclusive; nt = not tested or not shown; [ ] = remark or other dose.
SMILES,TRPV1 potentiator,RXFP1 agonist,RXFP1 antagonist,gsp agonist,TRPV1 agonist,gsp antag
CCCCCC(=O)N/N=C/c1ccc([N+](=O)[O-])o1,5,4%,-20,-34%,6,0%
CCC(C)NC(=O)COC(=O)c1oc2ccccc2c1CSc1ccc(Cl)cc1 (stereo not given),6,1%,0,25%,-3,-5%
COc1ccc(CCNC(=O)COC(=O)CSc2ccc([N+](=O)[O-])cc2)cc1OC,-9,1%,-4,6%,2,-13%
COC(=O)c1ccccc1S(=O)(=O)Oc1ccc(-c2ccc(C(=O)O)cc2)cc1,-8,-1%,-7,2%[15.4 µM],4,28µM*
CC(=O)NS(=O)(=O)c1ccc(N=c2ssc3c2-c2cc(C)c(C)cc2NC3(C)C)cc1,-3,0%,-20,-17%[15.4 µM],-3,14µM*
COc1ccc(CCC(=O)NCc2nc3cccnc3n2Cc2ccc(F)cc2)cc1,nt,1%,4,nt,nt,nt
O=S(=O)(c1ccc2c(c1)OCCO2)N1CCCN(S(=O)(=O)c2c(F)cccc2F)CC1,-4,1%,nt,nt,6,nt
COc1ccc(-c2nc3ccc(C4=NNC(=O)CC4C)cc3[nH]2)cc1 (stereo not given),nt,nt,-4,nt,nt,nt
Cc1cc(C)n2nc(C(=O)N3CCCC(Nc4ccc(F)c(F)c4)C3)cc2n1 (stereo not given),-20,1%,6,-9%,24,19%
O=C(c1ccc2c(=O)n3c(nc2c1)CCCCC3)N1CCN(c2ccccc2)CC1,nt,0%,-13,-22%[15.4 µM],nt,-4%
O=C(NCc1ccccc1)C1CCN(S(=O)(=O)c2ccc(N3CCCC3=O)cc2)CC1,-4,1%,11,?,5,-2%
CCn1c(SCc2ccccc2F)nc(=O)c2c(C(=O)OC)cc(C3CC3)nc21,nt,0%,-102*,nt,nt,nt
Oc1nc(Nc2ccc(F)cc2)sc1/C=C1\C=Nc2ccccc21,11,2%,-104*,12%[15.4 µM],4,-26%
CCOc1cc(-c2ccc(OC(=O)c3ccc(C)cc3)c(OC)c2)cc(=O)c2c(C)oc(C)c12,nt,1%,-64*,nt,nt,nt
CCc1cc2ccc(C)cc2nc1SCC(=O)Nc1cc(C)on1,-9,19%,3,-3%[15.4 µM],20,-4%
CCOc1ccc(-n2ccnc(SCC(=O)NCc3cccc(OC)c3)c2=O)cc1,-11,4%,-17,10µM*,-1,3%
C[C@H](Cc1ccccc1)Nc1ncnc2c1ncn2[C@@H]1O[C@H](CO)[C@@H](O)[C@H]1O,2,11µM*,nt,nt,2,-7%
Cc1ccccc1C(=O)Nc1ccc(C(=O)N2CCCC(O)c3cc(Cl)ccc32)c(C)c1 (stereo not given),nt,nt,-19,nt,nt,nt
COc1ccccc1Nc1ncnc2c1cnn2-c1cccc(C)c1,5,1%,-5,0%,85*,-10%
O=C1NNC(c2ccccc2)=N/C1=C\c1ccco1,9,-1%,2,2%,1,-5%
Cc1ccc(OCC(=O)NNC(=O)C2CC(=O)N(c3ccc4c(c3)OCCO4)C2)cc1 (stereo not given),-14,1%,8,7%[15.4 µM],-2,-2%
Oc1ccc(-c2nc(-c3ccccc3)c(-c3ccc(Br)cc3)[nH]2)cc1,nt,2%,-5,nt,nt,nt
O=C(N/N=C/c1ccc(OC(=O)c2ccccc2Cl)cc1)c1ccccn1,4,1%,-8,1%[15.4 µM],14,2%
CC1C(=NO)C(C)C(c2ccccc2)NC1c1ccccc1 (stereo not given),11,0%,-5,-8%,-4,5%
COc1ccc(-n2nc(C(=O)NCC(=O)NCCCN3CCC(C)CC3)c3ccccc3c2=O)cc1Cl,0,6%,-5,-3%,-3,7%
SMILES,TRPV1 potentiator,RXFP1 agonist,RXFP1 antagonist,gsp agonist,TRPV1 agonist,gsp antag
CN1CCN(c2nc3c(c(=O)n(C)c(=O)n3C)n2Cc2cccc3ccccc23)CC1,-1,0%,-20,25µM*,-1,3%
O=C(CSc1nc2ccc([N+](=O)[O-])cc2[nH]1)NC1CCCCCC1,-10,1%,-17,12%[15.4 µM],?,40µM*
O=C(CN1C(=O)c2cccnc2Oc2ccc(Cl)cc21)NC1CCCCC1,-4,3%,10,?,-2,-10%
Cc1ccc(-c2nnc(SCC(=O)N3CCc4ccccc43)o2)cc1,nt,0%,-5,nt,nt,nt
CN(C)c1ccc(NC(=O)N2CCOCC2)cc1,6,0%,-69*,0%,14,?
N#Cc1ccccc1Cn1cc(/C=C/[N+](=O)[O-])c2ccccc21,8,1%,-65*,7%[15.4 µM],-1,-10%
CNC(=O)c1c[nH]n2c(=O)c(Cc3ccccc3F)c(C)nc12,nt,1%,nt,15%,nt,11µM*
CCN(CC)S(=O)(=O)c1cc(NC(=O)NCCCl)ccc1C,-6,4%,-5,6%[15.4 µM],-4,10%
O=C(CCN1CCc2ccccc2CC1)c1ccc2c(c1)OCCO2,-18,2%,-65*,-16%,0,16%
CC(C)OCCCn1c(=O)c2ccccc2n2c(CCC(=O)N3CCN(c4ccccn4)CC3)nnc12,-12,19%,-29,20µM*,2,-8%
CN(C)c1ccc(C(CNC(=O)COc2ccc(Cl)cc2)N2CCCC2)cc1 (stereo not given),1,0%,-64*,-1%,18,3%
N#CCCN(C(=O)CSc1n[nH]c(=O)[nH]c1=O)c1ccccc1,nt,nt,0,-1%,nt,9%
CC(Nc1nc(-c2ccc(Cl)cc2)cs1)c1nc2cc(Cl)c(N3CCCCC3)cc2n1CCOCCO (stereo not given),nt,nt,nt,14%,nt,-4%
CC1=C(C(=O)Nc2ccc(Cl)cc2)C(c2ccc(C(F)(F)F)cc2)n2nnnc2N1 (stereo not given),nt,1%,nt,nt,nt,nt
c1ccc2c(c1)oc1c(Nc3ccc4c(c3)OCCO4)ncnc12,2,4%,7,16%,83*,-10%
CCC(CC)c1nn2c(N)c(/C=C3\C=Nc4ccccc43)c(=O)nc2s1,10,-1%,-7,-2%[15.4 µM],0,3%
Cc1ccc(CNC(=O)CSCc2ccc(F)cc2)cc1,-10,-2%,-8,-25%[15.4 µM],81*,0%
Cc1ccc(C)c(N2CCN(C(=O)Nc3ccc4c(c3)N(C)C(=O)CS4)CC2)c1,-17,5%,-15,16%,-1,40µM*
COc1ccc(CC(=O)Nc2nc(-c3ccc(OC)c(OC)c3)cs2)cc1OC,3,1%,-27,4%[15.4 µM],?,28µM*
